Experiment in all cases: NCI-60 one-dose screen, 48 h (100 = growth as untreated, 0 = no growth, -100 = all killed)
Holding throughout (conditions): 10 µM unless noted

Test [1] has as its system SR leukemia.
The test system of test [2] is RPMI-8226 leukemia.
The test system of test [3] is OVCAR-8 ovarian.
For test [4], the system named is OVCAR-5 ovarian.
The test system of test [5] is OVCAR-4 ovarian.
Test [6] concerns SK-OV-3 ovarian.
Test [7] concerns IGROV1 ovarian.
In test [8] the test system is OVCAR-3 ovarian.
Test [9] has as its system HS 578T breast.
Test [10] deals with NCI/ADR-RES ovarian.
Test [11] deals with T-47D breast.
Test [12] has as its system BT-549 breast.
Test [13] relates to MDA-MB-435 melanoma.
For test [14], the system named is SW-620 colon.
In test [15] the test system is MCF7 breast.
For test [16], the system named is HCT-116 colon.
Test [17] relates to HCC-2998 colon.
For test [18], the system named is KM12 colon.

Compounds without any hit were thinned out: in the full panel of roughly 83,000, 20% have a hit.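 Results are percent growth after 48 hours of single-concentration exposure. 100 means growth as in untreated cells, lower positive values show inhibition; negative values down to -100 show cell death.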 Values without a mark were called inactive. The source made the active and inactive calls. The calls were made as follows: active = growth percent below 10; inactive = the rest.

On to `Cc1ccc(-c2nnc(SCc3ccc(O)c4ncccc34)o2)cc1`, for which the growth was 32.8% in [1]; 12.8% in test [2]; 12.2% in test [3]; 58.2% in test [4]; 15.8% in test [5]; 14.1% in test [6]. Besides, the growth in test [7] is 13.7%; in [8], 28.4%; in [9], 15.5%; in [10], 10.7%; in [11] it was 13.4%; in test [12], 30%. Also, the growth in test [13] was 17.7%; in test [14], 14.1%; in test [15], 10.6%; in test [16], 18.5%; in [17], 34.4%; in test [18], 11.4%.

For the molecule `COc1cccc(O)c1/C=C(/C)c1ccc2c(OC)cccc2[o+]1`, the growth is 87.6% in test [1]; 109% in test [2]; 103% in test [3]; 106% in test [4]; 103% in test [5]; 106% in test [6]. Besides, the growth in [7] is 97%; in test [8], 116%; in [9] it was 110%; in test [10], 100%; in [11] it was 106%; in test [12], 95.7%. For the same molecule, the growth in test [13] was 86.7%; in [14], 96.7%; in test [15], 93.8%; in test [16], 101%; in test [17] it was 110%; in test [18] it was 101%.

`O=C(CN1CCN(c2cc(=O)n(-c3ccccc3)c3ccccc23)CC1)Nc1ccc(F)cc1`: the growth in test [1] is 76.4%; in test [2] it was 61.5%; in test [3], 71.2%; in test [4], 101%; in test [5], 22.7%; in test [6], 78.6%. Besides, the growth in [7] was 60.1%; in [8], 71.8%; in [9], 88.7%; in test [10] it was 64.3%; in test [11] it was 30.2%; in test [12] it was 59.1%. For the same molecule, the growth in test [13] was 65.4%; in test [14] it was 91.6%; in test [15], 37.9%; in [16], 58.7%; in [17], 94.4%; in test [18], 72.9%.

On to `N/C(=N\C(N)=N\c1nc2ccccc2s1)c1ccc(C(F)(F)F)cc1`, for which the growth is 9.02% (active) in test [1]; 46.5% in test [2]; 55.8% in test [3]; 105% in test [4]; 94.6% in test [5]; 124% in test [6]. Also, the growth was 80.5% in test [7]; 91.2% in [8]; 86.9% in [9]; 30.4% in test [10]; 69% in [11]; 101% in test [12]. For the same molecule, the growth in [13] is 93%; in [14], 106%; in test [15], 77.9%; in [16] it was 56.4%; in test [18], 61.6%.

For `CCN1CCN(Cc2ccc(C(=O)Nc3ccc(C)c(Oc4ccc(-c5[nH]nc6ncnc(N)c56)cc4)c3)cc2C(F)(F)F)CC1`, the growth is 11.3% in test [1]; 65.8% in [2]; 96.7% in test [3]; 94.9% in test [4]; 87% in test [5]; 99.8% in [6]. The growth was 82.1% in test [7]; 116% in test [8]; 64.9% in test [9]; 67.2% in test [10]; 100% in [11]; 109% in test [12]. The growth in [13] is 82%; in test [14], 115%; in test [15], 70.6%; in [16], 67%; in test [17], 117%; in test [18], 21.2%.

As to `CC1(C)CC[C@]2(C(=O)N3CCOCC3)CC[C@]3(C)C(=CC[C@@H]4[C@@]5(C)C/C(=C/c6ccccn6)C(=O)C(C)(C)[C@@H]5CC[C@]43C)[C@@H]2C1`, the growth in test [1] was 22.5%; in test [2], 15.9%; in [3], 77.9%; in test [4] it was 88.4%; in test [5] it was 36.1%; in test [6] it was 108%. Moreover, the growth in test [7] is 65.3%; in test [8], 70.2%; in [9], 81.6%; in test [10], 81.4%; in test [11], 53.4%; in test [12] it was 70%. In addition, the growth in test [13] is 68.6%; in test [14], 69.6%; in [15] it was 44%; in test [16] it was 34.9%; in [17], 81.4%; in [18], 72.4%.

As for `CC[C@]12C=CCN3CC[C@@]4(c5cc(NC(=O)COc6cc(O)c7c(=O)cc(-c8ccccc8)oc7c6)c(OC)cc5N(C)[C@H]4[C@@](O)(C(=O)OC)[C@@H]1OC(C)=O)[C@@H]32`, the growth in [1] is -30.7% (active); in test [2], -31.6% (active); in test [3], -17.7% (active); in test [4], -86% (active); in test [5] it was -66.9% (active); in test [6], -86.1% (active). Also, the growth was -77.7% (active) in [7]; -86.2% (active) in test [8]; 2.1% (active) in [9]; -49.9% (active) in test [10]; -60.5% (active) in [11]; -36.2% (active) in test [12]. The growth in test [13] is -44.7% (active); in test [14], 7.84% (active); in test [15] it was -44.3% (active); in [16], -89.2% (active); in [17], -98.2% (active); in test [18] it was -82.2% (active).

For `Nc1ccccc1NC(=O)c1ccc(NC(=O)C/C=C/c2cccnc2)cc1`, the growth in test [1] was 30.7%; in test [2], 6.76% (active); in test [3], 26.3%; in test [4], 29.7%; in test [5], 39.8%; in [6], 44.5%. In addition, the growth in test [7] was 23.3%; in test [8], 33.2%; in test [9], 30.3%; in [10] it was 50.8%; in [11] it was 12.2%; in [12], 25.1%. In addition, the growth in test [13] is 26.3%; in [14], 15.7%; in test [15], 17.4%; in test [16], -29.3% (active); in test [17] it was 9.69% (active); in [18], 33.2%.

With `CCn1c(SCC(=O)Nc2cccc(C(=O)/C=C/c3cc(OC)c(OC)c(OC)c3)c2)nc2ccccc2c1=O`, the growth was 5.81% (active) in test [1]; -7.09% (active) in test [2]; 34.3% in [3]; 27.7% in [4]; 39.9% in test [5]; 102% in test [6]. Also, the growth in test [7] is 13%; in [8], 14.3%; in test [9], 59.3%; in test [10], 14.1%; in test [11] it was 49.3%; in test [12] it was 52.8%. For the same molecule, the growth is 36.7% in [13]; 14.9% in [14]; 19.9% in test [15]; -28.8% (active) in test [16]; 42.2% in test [17]; 44.6% in [18].

With `CCOc1ccccc1NC1=C(Cl)C(=O)c2nc(C)ccc2C1=O`, the growth in test [1] is -12.8% (active); in test [2] it was -35.1% (active); in [3], 0.93% (active); in test [4] it was 40.8%; in test [5] it was -92% (active); in test [6] it was 85.3%. The growth in test [7] was -57.5% (active); in [8], -98.9% (active); in test [9] it was 1.05% (active); in [10], -9.58% (active); in [11], -40% (active); in test [13], -85.7% (active). The growth in test [14] is -66.7% (active); in [15] it was -59.7% (active); in [16] it was -79.4% (active); in test [17], 20.3%; in test [18], 60.8%.

`O=C(Nc1ccc(N=Cc2c(O)[nH]c3ccccc23)cc1)Nc1nccs1`: the growth in test [1] is 10.7%; in test [2], 83.6%; in test [3] it was 55.7%; in test [4], 60.4%; in test [5], 40.6%; in test [6], 55%. For the same molecule, the growth was 29.5% in [7]; 15.4% in [8]; 31.5% in [9]; 40.8% in test [10]; 41.2% in test [11]; -52.7% (active) in test [13]. In addition, the growth in [14] is 21.4%; in [15] it was 22.7%; in [16], 27%; in [17] it was 73.9%; in test [18], 59.2%.

With `C=C(C)[C@@H]1CC[C@]2(COC)CC[C@]3(C)[C@H](CC[C@@H]4[C@@]5(C)CCCNC(C)(C)[C@@H]5CC[C@]43C)[C@@H]12`, the growth in test [1] was -54.9% (active); in test [2] it was -36.8% (active); in [3], 79.2%; in test [4], 75.5%; in [5], 28.7%; in test [6] it was 102%. Besides, the growth in test [7] is 37.2%; in test [8] it was 80.9%; in test [9], 37.8%; in test [10], 51.3%; in test [11], 54.1%; in [13], 10.4%. The growth in [14] is -57.6% (active); in test [15], 7.62% (active); in [16], -29.1% (active); in test [17], -29.1% (active); in [18], 38.1%.

With `Nn1c(N/N=C/c2nc3ccccc3s2)n[nH]c1=S`, the growth in [1] was 108%; in [2], 105%; in test [3], 107%; in test [4], 103%; in test [5], 85.8%; in test [6], 118%. For the same molecule, the growth in test [7] is 82.2%; in [8] it was 118%; in [9], 110%; in test [10], 118%; in test [11], 108%; in [13], 110%. Besides, the growth in [14] was 105%; in [15], 93.7%; in test [16] it was 107%; in test [17] it was 123%; in test [18] it was 102%.

With `COc1cc(-c2nn(C(C)(C)C)cc2-c2ccnc(NCCCNS(=O)(=O)c3ccc(F)cc3)n2)ccc1Cl`, the growth in [1] was 48.8%; in test [2], 75.1%; in [3] it was 89.2%; in test [4], 82.3%; in [5] it was 54.2%; in test [6] it was 104%. The growth in [7] was 61.6%; in test [8] it was 90.7%; in [9], 81%; in test [10], 79.9%; in test [11], 85.1%; in [13] it was 75%. For the same molecule, the growth in [14] is 95.9%; in test [15], 74.3%; in test [16], 56.1%; in test [18], 78.5%.

`CNC(=O)c1cc(-c2ccc(NC(=S)Nc3cc(C(F)(F)F)cc(C(F)(F)F)c3)cc2)nc2cccnc12`: the growth in test [1] is 71.8%; in test [2], 93.7%; in test [3], 100%; in test [4] it was 102%; in [5] it was 75.3%; in test [6] it was 102%. For the same molecule, the growth was 75.9% in [7]; 106% in test [8]; 93.9% in test [9]; 105% in [10]; 85.1% in test [11]; 94.9% in [13]. The growth in [14] was 98.1%; in test [15] it was 59.6%; in test [16], 99%; in test [17], 122%; in test [18], 98.6%.

These data come from PubChem BioAssay (NCI).
